Assay results: publication PMC7819943, “Rice protein-binding microarrays: a tool to detect cis-acting elements near promoter regions in rice”
In all, about 35,000 sequences were measured (“fluorescence intensity (a.u.)”: median about 10,000, highest 2% from about 52,000 on). The full list was thinned out, with the highest values kept by preference.

target: T1, OsWOX13 (Oryza sativa, UniProt Q5QMM3 1-267); assay: protein-binding microarray (RPBM); PBS, 2% BSA, 51.3 ng/ul salmon testes DNA, 50 uM zinc acetate, 200 nM TF, 25 C, 1 h; high values mean tight binding; settings: protein: recombinant; tags: N-terminal polyhistidine and DsRed monomer fusion (pET32a); label: CyDye5-dUTP incorporated in the synthesized complementary strand; 3' TTTTT single-stranded linker to array surface; dsDNA, one strand shown
T1 sequence: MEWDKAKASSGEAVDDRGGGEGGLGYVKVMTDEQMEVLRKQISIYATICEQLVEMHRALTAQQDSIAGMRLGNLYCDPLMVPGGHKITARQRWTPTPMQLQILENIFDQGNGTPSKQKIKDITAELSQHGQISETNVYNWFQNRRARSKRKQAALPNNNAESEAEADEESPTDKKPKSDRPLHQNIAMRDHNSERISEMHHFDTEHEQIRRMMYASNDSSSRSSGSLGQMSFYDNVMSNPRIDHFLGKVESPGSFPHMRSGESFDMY
Outline: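 Transcription factors were made in E. coli BL21-CodonPlus as N-terminal fusions to a polyhistidine tag and DsRed, then purified on Ni–NTA. After primer extension with Cy5-dUTP and blocking with 2% BSA, a custom Agilent array was exposed for 1 h at 25 °C to 200 nM protein in PBS, 2% BSA, salmon testes DNA and 50 µM zinc acetate. Washed arrays were scanned on an Axon 4000B, and the binding signal is per-feature fluorescence intensity in arbitrary units.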

Going from “CTGCACAGTTAATTAAAGGAAAACTGGCGAAAACCCGGCACGGAGTCACCTAGTGCAG” to “CTTGCTGGTACCAATTAACATGGGTATGTTTAATTTGCTGCGGAGTCACCTAGTGCAG”, the binding signal falls from 8360 fluorescence intensity (a.u.) to 3650 fluorescence intensity (a.u.).

First: CCTTAATTACATTGTATATAGTGATGTATGATTTATTTTACGGAGTCACCTAGTGCAG
Second: CATGAGTAAATCAATCAGGGATGGCAACATTCAGGTTTAGCGGAGTCACCTAGTGCAG
The binding signal of the first is higher: 14700 fluorescence intensity (a.u.) for the first, 12200 fluorescence intensity (a.u.) for the second.

Going from “CGTTTTGTTAAATTAAAATAAATTAACAAGCCCAATTGCACGGAGTCACCTAGTGCAG” to “TTACATTAGCAATTGATTGCTCTTATTTGACCATGATGTTCGGAGTCACCTAGTGCAG”, the binding signal rises from 22300 fluorescence intensity (a.u.) to 31500 fluorescence intensity (a.u.).

Compared with “TTAAAAGTTTGATTGAAATTGGAACGATGTGATGGAAAAGCGGAGTCACCTAGTGCAG”, “CGTGTGCAGTGCAGTGATGATTGAGAAAGGCCATGCCATACGGAGTCACCTAGTGCAG” is lower in binding signal: 22400 fluorescence intensity (a.u.) for the first, 3900 fluorescence intensity (a.u.) for the second.

Going from “TTGATTGAGATGTGACTGGAAAGGTGTGTCAGTGCAGGCACGGAGTCACCTAGTGCAG” to “TTGATTGAAATTGGAGATGATGTGACTGAAAAGTTGTGTGCGGAGTCACCTAGTGCAG”, the binding signal falls from 56800 fluorescence intensity (a.u.) to 41800 fluorescence intensity (a.u.).

Going from “GTTGATGAGAGTGAAATTTGATTGACAAAGGATTGACTGGCGGAGTCACCTAGTGCAG” to “CAGATGTGACTGGTATATATTGAAAGGTGCGAGGCACTGGCGGAGTCACCTAGTGCAG”, the binding signal falls from 64400 fluorescence intensity (a.u.) to 9620 fluorescence intensity (a.u.).

Going from “AAGTTTGATTAAAATTGGAACGATGTGATGGAAAAGTTAGCGGAGTCACCTAGTGCAG” to “AAATTAAATTATACTCAATACACAAGTTTGAATCTGATTCCGGAGTCACCTAGTGCAG”, the binding signal falls from 17300 fluorescence intensity (a.u.) to 11400 fluorescence intensity (a.u.).

Going from “AAAGTTTGGATTTTGATTGAAATTGAAGATGATGTGACTGCGGAGTCACCTAGTGCAG” to “TGATTCAAATGATTGAAGCTTTCCAAAACCTATGAAATTCCGGAGTCACCTAGTGCAG”, the binding signal falls from 26700 fluorescence intensity (a.u.) to 17700 fluorescence intensity (a.u.).

First: ATGCTTTGATTGAAATCAAGTACTCTGAAGCTAGTCATTCCGGAGTCACCTAGTGCAG
Second: TAAAATTGAAAATTTGATTGAAATTGGAACGATGTGATGGCGGAGTCACCTAGTGCAG
The binding signal of the first is lower: 56700 fluorescence intensity (a.u.) for the first, 64500 fluorescence intensity (a.u.) for the second.

Compared with “CAAATAATTATTATACTTTGTCATGTCATATAAACTATATCGGAGTCACCTAGTGCAG”, “ACTCATGCTTACTTGATTGATAGTGGAAGAACCTTTTCTTCGGAGTCACCTAGTGCAG” is higher in binding signal: 17900 fluorescence intensity (a.u.) for the first, 28200 fluorescence intensity (a.u.) for the second.

Compared with “AGTTTAATGGTGATAATATGATTTCAAAATCTGACAACCGCGGAGTCACCTAGTGCAG”, “TTTTCTGGTGGCAAGATGATTGAGATATACACCTTGAAGTCGGAGTCACCTAGTGCAG” is lower in binding signal: 12500 fluorescence intensity (a.u.) for the first, 7690 fluorescence intensity (a.u.) for the second.

Going from “GGAATTGGTAACAGCAAGCTTAACAGAGAAAGGTAGTCGACGGAGTCACCTAGTGCAG” to “TCTATAAATTGGCCTAGTACCTGGAAAGTGAAATCTGCCACGGAGTCACCTAGTGCAG”, the binding signal falls from 8350 fluorescence intensity (a.u.) to 7920 fluorescence intensity (a.u.).

Compared with “CGTAATTGCATCTCTATTTTCATCTCTACTTCATTTCTCTCGGAGTCACCTAGTGCAG”, “TTTGGTTGAAATTGAAACGATGTGATGGAAAAGTTGGAAGCGGAGTCACCTAGTGCAG” is lower in binding signal: 37900 fluorescence intensity (a.u.) for the first, 5010 fluorescence intensity (a.u.) for the second.

First: TCTGATTGAACGAGTTTACAGATTGAGAAAGCACGCGTCACGGAGTCACCTAGTGCAG
Second: CAAAATTTGAAGTTTGATTGAAATTGGTACGATGTGATGGCGGAGTCACCTAGTGCAG
The binding signal of the first is lower: 53800 fluorescence intensity (a.u.) for the first, 62400 fluorescence intensity (a.u.) for the second.

Compared with “TAGAAGTTTGATTGAAATTGAAACGATATGATGGAAAAGTCGGAGTCACCTAGTGCAG”, “ATAGTGATAGGTCTGTCAATGCAGTGAGGTCCTGAAAACCCGGAGTCACCTAGTGCAG” is lower in binding signal: 44500 fluorescence intensity (a.u.) for the first, 8210 fluorescence intensity (a.u.) for the second.

Compared with “AATTGATTTATTTTGAAACAGAGAGAATACAGTTTATTTACGGAGTCACCTAGTGCAG”, “TGATGAAGATGATGAGCATGTGATTGAGCTGTCTGATTGCCGGAGTCACCTAGTGCAG” is higher in binding signal: 32400 fluorescence intensity (a.u.) for the first, 33800 fluorescence intensity (a.u.) for the second.

Compared with “TCTCTGTGATTGAAACCTTGTCTCTGAAATGCTTGAGGGCCGGAGTCACCTAGTGCAG”, “TCTGATGAACACATTGAGAAAGCAGATGAAGTTGCAGTGTCGGAGTCACCTAGTGCAG” is lower in binding signal: 55400 fluorescence intensity (a.u.) for the first, 5120 fluorescence intensity (a.u.) for the second.

First: AAAATTGAAAGTTTGATTGAAATTAGAACGATGTGACGAACGGAGTCACCTAGTGCAG
Second: TCAAAATTAGAAGTTTGAAGAAATTGGAACGATGTGATGGCGGAGTCACCTAGTGCAG
The binding signal of the first is higher: 35500 fluorescence intensity (a.u.) for the first, 7940 fluorescence intensity (a.u.) for the second.

First: CTGATTGAAATTGAAAGTTTGATTGAAATTGAAACGATGCCGGAGTCACCTAGTGCAG
Second: TATTAAACGAATTATCACAAAATTATAGATTTATCATGTTCGGAGTCACCTAGTGCAG
The binding signal of the first is higher: 65300 fluorescence intensity (a.u.) for the first, 3760 fluorescence intensity (a.u.) for the second.

Going from “GCTCCAATTTAATTTCAAAATGAATTTATATATTCATTGTCGGAGTCACCTAGTGCAG” to “CTGCTTAATTACTTCAGCCTTTACACATCAGCATATCATACGGAGTCACCTAGTGCAG”, the binding signal falls from 14100 fluorescence intensity (a.u.) to 8250 fluorescence intensity (a.u.).

First: CGTAATTGTTTAGTTGCAAAAGGATAAGCACCAAACCAAACGGAGTCACCTAGTGCAG
Second: ATTATTTGATTGTGGTTTAATTGTTGGTGCAACAGGGTTACGGAGTCACCTAGTGCAG
The binding signal of the first is lower: 12400 fluorescence intensity (a.u.) for the first, 47900 fluorescence intensity (a.u.) for the second.

Compared with “AAGTTTGATTGAAATTGGAACGATGTGACGGAAAAGTTGACGGAGTCACCTAGTGCAG”, “TCAAAATTGGAAGTTTGATTGAAATTGGAACGATGTGACGCGGAGTCACCTAGTGCAG” is higher in binding signal: 35100 fluorescence intensity (a.u.) for the first, 61400 fluorescence intensity (a.u.) for the second.

Compared with “TTGGAAGTTTGATTGAAATTGGAACGATGTGACGGGAAAGCGGAGTCACCTAGTGCAG”, “TATGTGATTATCTTCTCCATACCATCATGTTCTAGATACGCGGAGTCACCTAGTGCAG” is higher in binding signal: 23300 fluorescence intensity (a.u.) for the first, 24900 fluorescence intensity (a.u.) for the second.

Going from “TTCTCATTTTATTTAATTTAAAAGTAATTTATTACATGTTCGGAGTCACCTAGTGCAG” to “GCCTAATTAATCCATGATTAACCATAAGTGCTGCAGTAACCGGAGTCACCTAGTGCAG”, the binding signal rises from 11600 fluorescence intensity (a.u.) to 33500 fluorescence intensity (a.u.).

First: CTGAGATGCTAATTGTGTGTACACTGTTGAGCACATTTGACGGAGTCACCTAGTGCAG
Second: GGCTATTTCGTCCCAATTACCAATGGGCTAATTTTGGATCCGGAGTCACCTAGTGCAG
The binding signal of the first is lower: 3680 fluorescence intensity (a.u.) for the first, 5000 fluorescence intensity (a.u.) for the second.

“CTCCCAATATAATTATTTTCTATTTTCACAAACTCAGATACGGAGTCACCTAGTGCAG” was tested, and the binding signal was 5940 fluorescence intensity (a.u.).
